In PubChem BioAssay (EPA / NIEHS):
Calls of active or inactive are those of the source. How the source made its calls: active means hit-call score of the fitted dose curve at least 0.9, where 1 is the maximum; inconclusive means response in the unintended direction; inactive means score below 0.9.

target: Peroxisome proliferator-activated receptor gamma (Homo sapiens) (UniProt P37231); test: OT_PPARg_PPARgSRC1_1440: Odyssey Thera (OT) 24-hour Protein-Complementation Assay for Peroxisome Proliferator-activated Receptor Gamma/ SRC-1 Co-activator (AID 2283388);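 further: nuclear to cytoplasmic ratio of reconstituted Venus YFP fluorescence in fixed imaged cells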
Sequence (P37231 whole entry, looked up, the tested form may be a part): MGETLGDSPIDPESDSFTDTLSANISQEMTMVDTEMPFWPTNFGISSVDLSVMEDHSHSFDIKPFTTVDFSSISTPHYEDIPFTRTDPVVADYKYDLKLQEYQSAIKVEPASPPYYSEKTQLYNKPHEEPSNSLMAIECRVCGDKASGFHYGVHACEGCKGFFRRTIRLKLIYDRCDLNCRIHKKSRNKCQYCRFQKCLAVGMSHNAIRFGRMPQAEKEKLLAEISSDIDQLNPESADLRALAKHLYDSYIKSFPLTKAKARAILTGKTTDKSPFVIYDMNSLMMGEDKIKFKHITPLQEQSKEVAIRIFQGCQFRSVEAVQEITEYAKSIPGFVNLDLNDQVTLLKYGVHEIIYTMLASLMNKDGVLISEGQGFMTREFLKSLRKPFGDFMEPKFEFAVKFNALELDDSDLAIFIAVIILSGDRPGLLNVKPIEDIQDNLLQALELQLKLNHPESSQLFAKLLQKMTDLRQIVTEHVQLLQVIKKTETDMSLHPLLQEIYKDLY
Procedure, shortened: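 Cells carrying the PPARg/SRC-1 fragment-complementation reporter receive compound for 24 hours, are fixed and counterstained with Draq5, then imaged. Increased nuclear relative to cytoplasmic YFP fluorescence above DMSO baseline indicates binding activity.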

outcome, inactive:
CC1CC(OC(=O)c2ccccc2O)CC(C)(C)C1 (stereo not drawn)
CCCC1CCC(=O)O1 (stereo not drawn)
CC(C)=CCCC(C)=CCCC(C)=CCO
CCCCOCCOCCOCCOCCO
CCCCCOC(=O)CCC
CSc1nc(NC2CC2)nc(NC(C)(C)C)n1
C=O
CC(C)=CCCC(C)CC=O (stereo not drawn)
CCCC/C=C\CCCCCCCCCC=O
NCCCN1CCOCC1
CC1COc2ccccc2N1C(=O)C(Cl)Cl (stereo not drawn)
C=CC[N+](C)(C)CC=C
NCCNCCN
c1ccc(CCCc2ccccn2)cc1
CC(C)c1cccc(O)c1
CCCCCCCCCCCCCOS(=O)(=O)O
CC(C)(C#N)c1cc(Cn2cncn2)cc(C(C)(C)C#N)c1
O=Nc1ccc(Nc2ccccc2)cc1
CCCCCCCCC
C=CCOc1nc(OCC=C)nc(OCC=C)n1
CC(=O)OCCC(C)CC(C)(C)C (stereo not drawn)
O=c1cc(-c2ccccc2)oc2cc(O)cc(O)c12
CCCCC(CC)COC(=O)/C=C\C(=O)OCC(CC)CCCC (stereo not drawn)
O=C(Cl)c1cccc(C(=O)Cl)c1
CCCCC[Si](OCC)(OCC)OCC
C=CC(C)(O)CCC=C(C)CCC=C(C)C (stereo not drawn)
NCCCCCCN
C=C(C)C(=O)O
